Experiment [1] is described as follows: ATG_M_06_TRANS: Attagene TRANS-FACTORIAL HepG2 Assay for M06 Transcription Factor (Internal Marker) (AID 2282983; active = hit-call score of the fitted dose curve at least 0.9, where 1 is the maximum;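 also: reporter transcript level by RT-PCR then capillary electrophoresis fluorescence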). The conditions noted are these: HepG2 Attagene TRANS M06 internal marker reporter. In short, it runs like this: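 In this multiplexed HepG2 system, compounds are incubated 24 h with cells carrying GAL4-UAS reporter units. Reporter RNA is amplified and resolved by capillary electrophoresis, and induction is scored against DMSO.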

Experiment [2] in a line: ATG_M_32_TRANS: Attagene TRANS-FACTORIAL HepG2 Assay for M32 Transcription Factor (Internal Marker) (AID 2282984; active = hit-call score of the fitted dose curve at least 0.9, where 1 is the maximum;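 also: transcript level of a background control reporter unit measured by RT-PCR and capillary electrophoresis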). The note with it: HepG2 Attagene TRANS M32 internal marker reporter. In a few lines:
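Cell-based TRANS-format assay in HepG2: exogenous chimeric GAL4 reporter units transiently expressed, compounds applied 24 h. Reporter mRNA detected by RT-PCR plus capillary electrophoresis; this readout is an internal background marker.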

The target in experiment [3] is Transcriptional activator Myb (Homo sapiens) (UniProt P10242). The experiment is described as follows: ATG_Myb_CIS: Attagene CIS-FACTORIAL HepG2 Assay for human Myeloblastosis (Myb) Proto-Oncogene Transcription Factor (AID 2282986). The conditions noted are these: HepG2 Attagene CIS-FACTORIAL Myb reporter transcription; actives raise or lower the signal. In short, it runs like this:
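HepG2 cells were transiently transfected with cis-regulated multiple reporter transcription units reflecting endogenous Myb activity, then exposed to compound for 24 hours. Reporter mRNA was measured by RT-PCR with capillary electrophoresis; bidirectional fitting versus DMSO baseline.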

In experiment [4] the target is Nuclear respiratory factor 1 (Homo sapiens) (UniProt Q16656). The experiment is described as follows: ATG_NRF1_CIS: Attagene CIS-FACTORIAL HepG2 Assay for human Nuclear Respiratory Factor 1 (NRF1) Orphan Gene (AID 2282987). The conditions noted are these: HepG2 NRF1 cis-element reporter, Attagene multiplex; actives raise or lower the signal. In a few lines: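 HepG2 cells transiently transfected with multiple reporter transcription units under cis-regulatory promoter control, so endogenous transcription-factor activity is read. After 24 h compound exposure, reporter mRNA quantified by RT-PCR, fluorescent labelling, HpaI digestion and capillary electrophoresis; bidirectional fitting versus DMSO.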

A short description of experiment [5]: ATG_NFI_CIS: Attagene CIS-FACTORIAL HepG2 Assay for human Nuclear Factor I (NFI) (AID 2282989). The note with it: HepG2 cis-regulatory reporter, NFI response element transcription; actives raise or lower the signal. In short, it runs like this:
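Multiplexed cis-reporter system in human HepG2 cells reports native TF activity as reporter mRNA induction 24 h post-dose. Fragments labelled with 6-FAM, HpaI-digested and resolved by capillary electrophoresis; activity fitted both directions versus DMSO.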

In experiment [6] the target is Myc proto-oncogene protein (Homo sapiens) (UniProt P01106). In words: ATG_Myc_CIS: Attagene CIS-FACTORIAL HepG2 Assay for human Myelocytomatosis (Myc) Proto-Oncogene Transcription Factor (AID 2282990). The note with it: HepG2, Attagene cis-reporter transcription factor activity; actives raise or lower the signal. In short, it runs like this:
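HepG2, transient MRTU transfection (cis promoters, endogenous TFs); 24 h dosing; TriZol RNA → oligo(dT) RT → PCR → 6-FAM primer extension → HpaI cut → CE. Bidirectional fit vs DMSO.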

Experiment [7] is described as follows: ATG_NF_kB_CIS: Attagene CIS-FACTORIAL HepG2 Assay for human Nuclear Factor Kappa B (NF-kB) (AID 2282991). The note with it: HepG2 Attagene cis-factorial NF-kB reporter mRNA; actives raise or lower the signal. In short, it runs like this: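 HepG2 cells transiently transfected with multiplexed cis-element reporter units measuring endogenous transcription factor activity; reporter mRNA read 24 h after dosing by RT-PCR, fluorescent labelling, HpaI digestion and capillary electrophoresis. Bidirectional fit against DMSO baseline.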

Experiment [8] in a line: ATG_NRF2_ARE_CIS: Attagene CIS-FACTORIAL HepG2 Assay for human Nuclear Factor Erythroid 2 Related Factor 2 (NFR2) response to Antioxidant Response Elements (ARE) (AID 2282992).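 As to AC50: reporter mRNA level measured by RT-PCR and capillary electrophoresis fluorescence.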 The conditions noted are these: HepG2 Attagene ARE/NRF2 reporter, transcription factor activity; actives raise or lower the signal. In a few lines:
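Fluorescence intensity of reporter-specific cDNA fragments, separated by capillary electrophoresis, reflects mRNA induction in transfected HepG2 cells at 24 h. Activity is fitted bidirectionally, DMSO serving as baseline.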

The nature of experiment [9]: ATG_Oct_MLP_CIS: Attagene CIS-FACTORIAL HepG2 Assay for human Octamer-Binding Transcription Factor (Oct) (AID 2282993). The conditions noted are these: HepG2 Attagene cis-factorial Oct reporter, mRNA; actives raise or lower the signal. In a few lines:
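After 24 h compound exposure, transfected HepG2 cells were lysed for total RNA; reporter-specific cDNA was PCR-amplified, fluorescently labelled and sized by capillary electrophoresis. Bidirectional curve fitting used DMSO as baseline.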

For experiment [10], the target named is Cellular tumor antigen p53 (Homo sapiens) (UniProt P04637). In words: ATG_p53_CIS: Attagene CIS-FACTORIAL HepG2 Assay for human p53 Transcription Factor (AID 2282994). The conditions noted are these: HepG2 p53 cis-element reporter, Attagene mRNA; actives raise or lower the signal. In a few lines: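 Transiently transfected HepG2 (multiple cis reporter transcription units); exposure 24 h; reporter RNA via RT-PCR, 6-FAM extension, 2 h HpaI digest at 37 C, CE detection; DMSO baseline.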

Experiment [11] deals with human Peroxisome Proliferator-activated Receptor alpha (PPARa), PPARA (gene 5465) (UniProt Q07869). The experiment is described as follows: ATG_PPARa_TRANS: Attagene TRANS-FACTORIAL HepG2 Assay for human Peroxisome Proliferator-activated Receptor alpha (PPARa) (AID 2283001; active = hit-call score of the fitted dose curve at least 0.9, where 1 is the maximum;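 as to AC50: potency for gain of reporter signal over DMSO so agonist or activator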). In a few lines: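 Transfected HepG2 cells treated with test chemical for 24 h. RNA isolated, reverse-transcribed with oligo(dT), PCR-amplified, FAM-labelled and HpaI-digested. Fragments sized by capillary electrophoresis; gain-of-signal fit relative to DMSO.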

The target of experiment [12] is Hepatocyte nuclear factor 4-alpha (Homo sapiens) (UniProt P41235). In words: ATG_HNF4a_TRANS: Attagene TRANS-FACTORIAL HepG2 Assay for human Hepatocyte Nuclear Factor 4 alpha (HNF4a) (AID 2282982; active = hit-call score of the fitted dose curve at least 0.9, where 1 is the maximum). The note with it: HepG2 HNF4a transactivation reporter, mRNA readout. In short, it runs like this: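 Multiplexed reporter assay: transfected HepG2, 24 h exposure, total RNA → oligo(dT) RT → PCR → 6-FAM extension → HpaI digest → CE fluorescence. DMSO = negative control.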

For experiment [13], the target named is Nuclear receptor subfamily 4 group A member 2 (Homo sapiens) (UniProt P43354). The experiment is described as follows: ATG_NURR1_TRANS: Attagene TRANS-FACTORIAL HepG2 Assay for human Nuclear Receptor Related Protein 1 (NURR1) (AID 2282985; active = hit-call score of the fitted dose curve at least 0.9, where 1 is the maximum). The conditions noted are these: HepG2 Attagene TRANS reporter, mRNA readout. In short, it runs like this: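 Measures transcriptional activation by an exogenous NR-Gal4 chimera in transfected HepG2 liver cells. After 24 h, reporter RNA is reverse-transcribed, amplified and resolved by capillary electrophoresis; DMSO defines baseline.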

Experiment [14] is described as follows: BSK_3C_TissueFactor: BioMAP Diversity Plus: 3C Assay for Tissue Factor Biomarker Activity (AID 2282997). The conditions noted are these: BioMAP 3C HUVEC, tissue factor biomarker readout; actives raise or lower the signal. In a few lines:
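Readout: Tissue Factor ELISA. Cells: human primary umbilical vein endothelium. Time: 24 h after dosing. Analysis: bidirectional fit, DMSO baseline.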

Experiment [15] can be described thus: BSK_3C_uPAR: BioMAP Diversity Plus: 3C Assay for Urokinase-type plasminogen activator receptor (uPAR) Biomarker Activity (AID 2282998). The conditions noted are these: BioMAP 3C HUVEC, uPAR biomarker ELISA; actives raise or lower the signal. In a few lines:
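Values derive from bidirectional curve fitting relative to DMSO, which served as baseline of activity. uPAR was measured by ELISA in human umbilical vein endothelial primary cultures 24 h after compound addition.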

The nature of experiment [16]: BSK_3C_VCAM1: BioMAP Diversity Plus: 3C Assay for Vascular cell adhesion molecule 1 (VCAM1) Biomarker Activity (AID 2282999). The note with it: BioMAP 3C HUVEC, VCAM1 ELISA, cytokine-stimulated; actives raise or lower the signal. In short, it runs like this: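 Activity fitted in both directions relative to DMSO, with ELISA measurement of the surface marker on primary HUVEC (3C) at 24 h post-treatment; parallel SRB staining (0.1% SRB, TCA-fixed, 560 nm) flagged overt cytotoxicity.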

Experiment [17] in a line: BSK_4H_Eotaxin3: BioMAP Diversity Plus: 4H Assay for Eotaxin 3 Biomarker Activity (AID 2283000).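 Also: CCL26 protein level quantified by ELISA in parallel with SRB cytotoxicity check.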 The conditions noted are these: primary human endothelial cells (HUVEC); actives raise or lower the signal. In a few lines: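 HUVEC, 24 h post-dose, ELISA for Eotaxin-3/CCL26. Gain or loss of signal fitted bidirectionally vs DMSO baseline.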
Experiment [18] addresses human Peroxisome Proliferator-activated Receptor delta (PPARd), PPARD (gene 5467) (UniProt Q03181). In words: ATG_PPARd_TRANS: Attagene TRANS-FACTORIAL HepG2 Assay for human Peroxisome Proliferator-activated Receptor delta (PPARd) (AID 2283002; active = hit-call score of the fitted dose curve at least 0.9, where 1 is the maximum). In a few lines: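 Transient HepG2 transfection (multiple GAL4-UAS RTUs, chimeric receptor-Gal4); 24 h dosing; total RNA → oligo(dT) RT → PCR → 6-FAM primer extension → HpaI cut → CE. Positive direction vs DMSO.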

Outcome and AC50 data for eight compounds are collected here from PubChem BioAssay (EPA / NIEHS).

“And” between values parts separate entries of the source, which are not always exact repeats. Equal entries are not always repeated. Results filed as inconclusive are left out. The source made the active and inactive calls. The calls were made as follows, unless noted: active = hit-call score of the fitted dose curve at least 0.9, where 1 is the maximum; inactive = score below 0.9.

Hepatocyte nuclear factor 4-alpha (Homo sapiens), sequence (P41235 whole entry, looked up): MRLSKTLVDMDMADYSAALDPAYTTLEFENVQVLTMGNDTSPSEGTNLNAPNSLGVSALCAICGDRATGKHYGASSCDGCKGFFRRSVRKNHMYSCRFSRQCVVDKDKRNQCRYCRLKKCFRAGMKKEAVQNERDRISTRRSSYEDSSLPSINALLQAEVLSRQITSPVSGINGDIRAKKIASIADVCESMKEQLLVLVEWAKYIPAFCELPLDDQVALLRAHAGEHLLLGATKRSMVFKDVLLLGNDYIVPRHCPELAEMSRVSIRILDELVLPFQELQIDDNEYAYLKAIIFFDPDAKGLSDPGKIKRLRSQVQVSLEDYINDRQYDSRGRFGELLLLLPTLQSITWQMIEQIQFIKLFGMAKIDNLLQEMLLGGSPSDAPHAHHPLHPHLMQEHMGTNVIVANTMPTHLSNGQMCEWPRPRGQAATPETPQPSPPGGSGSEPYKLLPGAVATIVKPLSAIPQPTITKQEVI
human Peroxisome Proliferator-activated Receptor alpha (PPARa), PPARA (gene 5465), sequence (Q07869 whole entry, looked up, the tested form may be a part): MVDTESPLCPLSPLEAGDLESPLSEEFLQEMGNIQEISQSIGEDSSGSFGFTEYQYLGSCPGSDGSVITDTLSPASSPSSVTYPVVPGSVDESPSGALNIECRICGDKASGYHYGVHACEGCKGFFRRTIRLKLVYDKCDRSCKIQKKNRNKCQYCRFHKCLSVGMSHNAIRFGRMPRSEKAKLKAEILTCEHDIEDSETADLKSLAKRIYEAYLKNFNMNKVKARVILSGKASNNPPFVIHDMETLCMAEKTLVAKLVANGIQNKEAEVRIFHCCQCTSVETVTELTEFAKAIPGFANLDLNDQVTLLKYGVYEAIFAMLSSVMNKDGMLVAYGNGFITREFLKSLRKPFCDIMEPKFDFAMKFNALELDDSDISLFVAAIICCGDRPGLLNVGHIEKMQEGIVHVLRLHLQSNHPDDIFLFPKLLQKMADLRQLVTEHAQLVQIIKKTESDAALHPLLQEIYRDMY
Transcriptional activator Myb (Homo sapiens), sequence (P10242 whole entry, looked up): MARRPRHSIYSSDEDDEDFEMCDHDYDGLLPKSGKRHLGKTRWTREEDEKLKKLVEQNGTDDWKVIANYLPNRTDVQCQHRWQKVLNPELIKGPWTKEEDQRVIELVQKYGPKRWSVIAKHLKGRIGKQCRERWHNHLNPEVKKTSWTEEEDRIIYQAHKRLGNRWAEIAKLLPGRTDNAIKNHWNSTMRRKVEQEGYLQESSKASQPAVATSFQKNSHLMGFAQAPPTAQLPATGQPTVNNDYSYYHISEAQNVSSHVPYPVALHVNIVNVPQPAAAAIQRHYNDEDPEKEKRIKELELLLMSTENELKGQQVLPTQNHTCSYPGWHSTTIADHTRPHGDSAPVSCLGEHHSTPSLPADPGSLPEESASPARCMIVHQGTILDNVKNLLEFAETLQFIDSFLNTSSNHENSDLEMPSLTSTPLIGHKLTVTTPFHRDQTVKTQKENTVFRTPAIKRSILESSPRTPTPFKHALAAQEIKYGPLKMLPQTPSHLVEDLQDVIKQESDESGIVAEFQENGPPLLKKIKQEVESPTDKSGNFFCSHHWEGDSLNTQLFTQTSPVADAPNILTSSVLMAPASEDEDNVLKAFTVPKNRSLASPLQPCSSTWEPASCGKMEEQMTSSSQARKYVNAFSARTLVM
human Peroxisome Proliferator-activated Receptor delta (PPARd), PPARD (gene 5467), sequence (Q03181 whole entry, looked up, the tested form may be a part): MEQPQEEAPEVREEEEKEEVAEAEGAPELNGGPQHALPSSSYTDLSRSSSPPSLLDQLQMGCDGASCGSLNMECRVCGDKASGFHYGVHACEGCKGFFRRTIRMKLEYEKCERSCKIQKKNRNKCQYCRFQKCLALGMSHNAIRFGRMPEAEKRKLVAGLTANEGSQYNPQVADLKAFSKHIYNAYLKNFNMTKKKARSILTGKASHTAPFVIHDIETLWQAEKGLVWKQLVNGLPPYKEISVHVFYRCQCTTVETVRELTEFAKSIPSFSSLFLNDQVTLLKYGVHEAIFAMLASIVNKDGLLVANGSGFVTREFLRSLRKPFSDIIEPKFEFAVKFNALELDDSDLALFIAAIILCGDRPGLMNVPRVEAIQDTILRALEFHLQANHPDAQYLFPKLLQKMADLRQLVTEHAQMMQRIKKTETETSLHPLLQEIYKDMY
Cellular tumor antigen p53 (Homo sapiens), sequence (P04637 whole entry, looked up): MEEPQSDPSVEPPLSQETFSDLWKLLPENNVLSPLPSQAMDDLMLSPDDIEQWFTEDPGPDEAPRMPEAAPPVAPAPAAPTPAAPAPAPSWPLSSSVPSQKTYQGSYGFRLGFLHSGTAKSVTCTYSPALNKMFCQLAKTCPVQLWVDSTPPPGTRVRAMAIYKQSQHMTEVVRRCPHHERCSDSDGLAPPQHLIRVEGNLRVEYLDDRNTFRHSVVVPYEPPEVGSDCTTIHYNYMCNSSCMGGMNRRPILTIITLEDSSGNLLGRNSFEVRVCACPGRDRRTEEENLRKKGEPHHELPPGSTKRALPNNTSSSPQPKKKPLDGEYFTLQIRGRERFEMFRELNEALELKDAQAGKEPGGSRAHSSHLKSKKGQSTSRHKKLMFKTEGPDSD
Nuclear respiratory factor 1 (Homo sapiens), sequence (Q16656 whole entry, looked up): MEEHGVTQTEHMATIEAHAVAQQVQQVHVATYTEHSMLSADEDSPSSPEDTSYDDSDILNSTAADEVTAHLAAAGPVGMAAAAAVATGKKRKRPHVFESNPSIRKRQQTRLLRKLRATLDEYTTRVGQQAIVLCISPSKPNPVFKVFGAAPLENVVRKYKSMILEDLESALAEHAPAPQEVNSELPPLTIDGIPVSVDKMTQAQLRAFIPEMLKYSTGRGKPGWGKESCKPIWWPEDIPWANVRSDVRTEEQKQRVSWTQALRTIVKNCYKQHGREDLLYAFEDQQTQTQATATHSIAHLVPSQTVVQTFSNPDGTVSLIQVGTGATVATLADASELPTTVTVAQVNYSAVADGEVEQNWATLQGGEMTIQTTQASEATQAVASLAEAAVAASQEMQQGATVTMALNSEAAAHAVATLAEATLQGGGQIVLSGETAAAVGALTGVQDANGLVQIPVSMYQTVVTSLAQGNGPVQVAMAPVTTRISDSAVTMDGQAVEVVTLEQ
Nuclear receptor subfamily 4 group A member 2 (Homo sapiens), sequence (P43354 whole entry, looked up, the tested form may be a part): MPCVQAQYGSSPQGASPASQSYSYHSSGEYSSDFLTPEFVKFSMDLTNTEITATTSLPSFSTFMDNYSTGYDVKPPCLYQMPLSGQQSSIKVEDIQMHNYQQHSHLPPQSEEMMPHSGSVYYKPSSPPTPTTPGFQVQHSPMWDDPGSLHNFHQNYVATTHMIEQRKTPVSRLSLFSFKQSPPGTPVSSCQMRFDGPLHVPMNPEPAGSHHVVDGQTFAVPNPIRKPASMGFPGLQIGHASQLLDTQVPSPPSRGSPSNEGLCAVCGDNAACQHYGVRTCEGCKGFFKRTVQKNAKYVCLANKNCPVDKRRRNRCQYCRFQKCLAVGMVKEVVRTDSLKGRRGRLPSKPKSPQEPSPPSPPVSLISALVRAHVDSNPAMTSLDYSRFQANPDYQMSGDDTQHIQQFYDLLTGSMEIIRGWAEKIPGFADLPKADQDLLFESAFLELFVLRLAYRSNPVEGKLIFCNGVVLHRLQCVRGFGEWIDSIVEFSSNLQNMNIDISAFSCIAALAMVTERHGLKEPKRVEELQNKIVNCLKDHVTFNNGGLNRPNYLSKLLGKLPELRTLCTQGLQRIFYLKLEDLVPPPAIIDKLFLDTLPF
Myc proto-oncogene protein (Homo sapiens), sequence (P01106 whole entry, looked up): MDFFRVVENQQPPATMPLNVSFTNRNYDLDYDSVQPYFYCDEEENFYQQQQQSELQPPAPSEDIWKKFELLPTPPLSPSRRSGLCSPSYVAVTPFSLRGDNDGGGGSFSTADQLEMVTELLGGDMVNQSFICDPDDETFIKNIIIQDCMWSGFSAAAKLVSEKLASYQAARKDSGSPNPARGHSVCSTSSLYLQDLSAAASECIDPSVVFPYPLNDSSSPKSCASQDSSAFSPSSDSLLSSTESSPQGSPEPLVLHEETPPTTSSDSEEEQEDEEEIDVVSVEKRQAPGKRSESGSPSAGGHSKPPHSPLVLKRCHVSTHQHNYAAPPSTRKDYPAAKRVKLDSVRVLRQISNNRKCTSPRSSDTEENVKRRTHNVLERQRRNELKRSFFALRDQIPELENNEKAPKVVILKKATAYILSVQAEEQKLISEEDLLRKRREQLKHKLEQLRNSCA

As for `NC(C(F)(F)F)C(F)(F)F`, the compound was classed as inactive in [1], in experiment [2], in [3], in experiment [4], in [5] and in experiment [6]. Moreover, the call in [7], in experiment [8], in [9], in experiment [10] and in [11] was inactive.
A word on the AC50: it is the concentration at which the activity in the assay is half-maximal. As to `Oc1cc2ccccc2cc1O`, the result in [12], in experiment [13], in experiment [3], in experiment [4], in experiment [5] and in [6] was inactive. The result in experiment [7], in experiment [9], in experiment [10], in experiment [14], in experiment [15] and in experiment [16] was inactive. Also, the outcome in [17] and in [18] was inactive. Further, the AC50 in [8] is 100 µM (active); in [11], 42.8 µM (active).
`CCCC=O`: the result in [12], in experiment [1], in [3], in experiment [4], in experiment [5] and in experiment [6] was inactive. Moreover, the result in experiment [7], in [8], in experiment [9] and in experiment [10] was inactive.
Take `Clc1ccc(Nc2nnc(Cc3ccncc3)c3ccccc23)cc1`: the call in [12], in experiment [2], in [3], in experiment [4], in [5] and in experiment [6] was inactive. Besides, the compound was classed as inactive in [7], in experiment [9], in [10], in [14], in [15] and in [16]. The outcome in [17] and in experiment [18] was inactive. Also, in experiment [8], the AC50 is 18.7 µM (active).
Take `CCO[Si](C)(C)OCC`: the outcome in [12], in experiment [2], in [13], in experiment [3], in [4] and in [5] was inactive. Further, the result in experiment [6], in [7], in [8], in experiment [9], in [10] and in [18] was inactive.
`O=c1cc(-c2ccccc2)oc2ccc3ccccc3c12`: the compound was called inactive in experiment [12], in [2], in experiment [13], in experiment [3], in experiment [4] and in experiment [5]. The outcome in experiment [6], in experiment [7], in experiment [9], in experiment [10], in experiment [11] and in experiment [18] was inactive. Also, the AC50 in experiment [8] was 182 nM (active) and 134 nM (active).
Take `O=C(OC(=O)C(F)(F)C(F)(F)F)C(F)(F)C(F)(F)F`: the outcome in [12], in [3], in [4], in experiment [5], in [6] and in experiment [7] was inactive. Moreover, the compound was called inactive in experiment [8], in experiment [9], in experiment [10], in experiment [11] and in experiment [18].
Consider `CC(C)[C@@H]1CC[C@@H](C)C[C@H]1O`, for which the result in experiment [12], in experiment [2], in [13], in [3], in experiment [4] and in experiment [6] was inactive. Moreover, the call in experiment [7], in experiment [8], in experiment [9], in [11] and in [18] was inactive.
